Experiment [1] relates to Plasmodium falciparum Sir2 (PF13_0152, Sir2A). The experiment in a line: pfSir2 binders on small-molecule microarrays, primary screen, biochemical, small-molecule microarray, 635 nm fluorescence (AID 1098).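 Note: score merges spot fluorescence intensity with its signal-to-noise ratio.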 To be noted: small-molecule microarray binding, fluorescence 635 nm; higher = more signal.
Experiment [2] in a line: small-molecule microarray binders of probe aDKK1, primary screen, biochemical, biotinylated probe, 635/667 nm fluorescence (AID 1099).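 Note: score merges 667nm spot fluorescence with signal to noise across triplicate slides.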 To be noted: higher = more signal.
Experiment [3] in a line: small-molecule microarray binders of probe aCHRDL2, primary screen, biochemical, biotinylated probe, 635/667 nm fluorescence (AID 1100). The settings on record: higher = more signal.
The nature of experiment [4]: splicing luciferase reporter signal modulators, primary screen, spliceosome inhibition project, cell-based, HEK293, splice +/- reporter (AID 1101).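 Note: HEK293 cells carrying a splicing-competent luciferase reporter gene; test concentration not given here.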 The settings on record: luminescence, 24 h, higher = more signal, called active from +8 up or from −8 down. (In general: Reporter assays use an easily measured gene product as a stand-in for the process of interest.)
In experiment [5] the target is Fibroblast growth factor 10 (Homo sapiens) (UniProt O15520). The experiment can be described thus: FGF10 binders on small-molecule microarrays, primary screen, biochemical, small-molecule microarray, 635 nm fluorescence (AID 1102). The settings on record: FGF10 binding, fluorescence 635 nm, higher = more signal.
Sequence of Fibroblast growth factor 10 (Homo sapiens) (O15520 whole entry, looked up): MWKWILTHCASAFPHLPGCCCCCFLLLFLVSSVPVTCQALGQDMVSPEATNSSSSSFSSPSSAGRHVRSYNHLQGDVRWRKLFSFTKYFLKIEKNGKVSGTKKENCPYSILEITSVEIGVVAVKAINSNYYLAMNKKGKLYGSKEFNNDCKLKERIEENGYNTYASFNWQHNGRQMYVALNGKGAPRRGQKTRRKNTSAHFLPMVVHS
Experiment [6] has as its system glycogen synthase kinase-3 (GSK3A per assay name; protocol says GSK3B). The experiment in a line: GSK3 binders on small-molecule microarrays, primary screen, biochemical, small-molecule microarray, 635 nm fluorescence, GSK3A (AID 1103). Note: the record names both GSK3A and GSK3B. To be noted: small-molecule microarray binding, fluorescence 635 nm; higher = more signal.
The target in experiment [7] is Epidermal growth factor receptor (Homo sapiens) (UniProt P00533). The experiment in a line: EGFR binders on small-molecule microarrays, primary screen, biochemical, small-molecule microarray, 635 nm fluorescence (AID 1104).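 Note: score merges 667 nm emission intensity with spot signal to noise over triplicate slides.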 To be noted: EGFR binding, higher = more signal.
Sequence of Epidermal growth factor receptor (Homo sapiens) (P00533 whole entry, looked up): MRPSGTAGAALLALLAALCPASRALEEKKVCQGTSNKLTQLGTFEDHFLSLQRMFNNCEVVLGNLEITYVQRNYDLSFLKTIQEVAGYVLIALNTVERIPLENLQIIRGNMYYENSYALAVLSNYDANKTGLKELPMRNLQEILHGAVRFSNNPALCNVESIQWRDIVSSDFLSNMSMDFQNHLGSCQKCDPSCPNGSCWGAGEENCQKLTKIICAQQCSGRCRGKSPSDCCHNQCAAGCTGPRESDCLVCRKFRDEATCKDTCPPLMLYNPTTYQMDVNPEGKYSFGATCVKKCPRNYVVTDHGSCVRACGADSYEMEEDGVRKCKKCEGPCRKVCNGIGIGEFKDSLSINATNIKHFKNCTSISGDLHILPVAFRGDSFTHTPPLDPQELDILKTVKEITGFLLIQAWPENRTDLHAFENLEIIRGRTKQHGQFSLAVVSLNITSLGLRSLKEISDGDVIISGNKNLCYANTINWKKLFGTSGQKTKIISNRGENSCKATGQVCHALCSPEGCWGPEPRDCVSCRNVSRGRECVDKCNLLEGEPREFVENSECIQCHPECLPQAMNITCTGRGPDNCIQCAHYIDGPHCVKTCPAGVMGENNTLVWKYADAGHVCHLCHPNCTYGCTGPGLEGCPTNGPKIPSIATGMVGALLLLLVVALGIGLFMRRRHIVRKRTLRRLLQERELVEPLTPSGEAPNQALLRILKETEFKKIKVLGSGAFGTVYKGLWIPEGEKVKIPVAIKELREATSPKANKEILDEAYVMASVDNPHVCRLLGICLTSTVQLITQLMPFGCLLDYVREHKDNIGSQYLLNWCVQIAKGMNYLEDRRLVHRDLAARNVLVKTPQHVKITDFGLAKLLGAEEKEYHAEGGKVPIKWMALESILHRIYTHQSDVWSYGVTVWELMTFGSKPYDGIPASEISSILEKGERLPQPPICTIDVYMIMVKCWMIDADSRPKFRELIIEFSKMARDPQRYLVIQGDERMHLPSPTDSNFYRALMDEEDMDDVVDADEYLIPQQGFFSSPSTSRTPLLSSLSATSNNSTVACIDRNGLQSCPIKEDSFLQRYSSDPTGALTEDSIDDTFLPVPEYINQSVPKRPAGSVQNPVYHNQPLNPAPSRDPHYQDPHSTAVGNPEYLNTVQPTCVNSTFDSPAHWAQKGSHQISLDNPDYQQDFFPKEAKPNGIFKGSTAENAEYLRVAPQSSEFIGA
The target of experiment [8] is Follistatin-related protein 3 (Homo sapiens) (UniProt O95633). The experiment in a line: FSTL3 binders on small-molecule microarrays, primary screen, biochemical, small-molecule microarray, 635 nm fluorescence (AID 1105).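 Note: score merges emission near 667 nm and signal to noise per printed spot across three slides.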 The settings on record: FSTL3 binding, higher = more signal.
Sequence of Follistatin-related protein 3 (Homo sapiens) (O95633 whole entry, looked up): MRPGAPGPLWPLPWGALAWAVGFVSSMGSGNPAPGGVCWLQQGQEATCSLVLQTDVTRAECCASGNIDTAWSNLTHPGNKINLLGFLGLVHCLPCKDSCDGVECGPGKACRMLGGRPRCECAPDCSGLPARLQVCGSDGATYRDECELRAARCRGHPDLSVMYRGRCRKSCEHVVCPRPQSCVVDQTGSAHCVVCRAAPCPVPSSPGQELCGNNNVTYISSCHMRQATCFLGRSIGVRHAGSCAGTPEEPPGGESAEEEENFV
The target of experiment [9] is Dickkopf-related protein 1 (Homo sapiens) (UniProt O94907). The experiment can be described thus: DKK1 binders on small-molecule microarrays, primary screen, biochemical, small-molecule microarray, 635 nm fluorescence scan (AID 1106).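 Note: score merges emission near 667 nm with signal to noise over three replicate slides.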 The settings on record: DKK1 binding, higher = more signal.
Sequence of Dickkopf-related protein 1 (Homo sapiens) (O94907 whole entry, looked up): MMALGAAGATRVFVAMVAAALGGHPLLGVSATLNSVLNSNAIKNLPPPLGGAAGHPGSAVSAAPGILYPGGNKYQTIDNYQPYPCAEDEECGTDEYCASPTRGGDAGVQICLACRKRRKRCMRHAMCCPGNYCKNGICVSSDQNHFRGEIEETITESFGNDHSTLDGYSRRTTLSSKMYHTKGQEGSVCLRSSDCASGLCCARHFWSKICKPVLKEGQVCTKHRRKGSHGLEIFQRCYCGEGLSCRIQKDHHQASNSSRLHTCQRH
In experiment [10] the test system is Inhibin beta A chain (activin A). The experiment can be described thus: INHBA (activin A) binders on microarrays, primary screen, biochemical, small-molecule microarray, 635 nm fluorescence scan (AID 1107).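 Note: mouse activin A protein probed at 4.33 µg/mL on printed slides; score merges bound-protein fluorescence near 667 nm with spot signal-to-noise.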 To be noted: small-molecule microarray binding, higher = more signal.
The test system of experiment [11] is Human papillomavirus type 1a protein E7 (residues 44-93). The experiment in a line: HPV1a E7 fragment binders on microarrays, primary screen, biochemical, small-molecule microarray, residues 44-93, 635 nm fluorescence (AID 1108).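 Note: E7 fragment applied at 1 µg/mL in TBST for 1 h at 4 C; score combines spot fluorescence with its signal to noise ratio.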 To be noted: small-molecule microarray binding, fluorescence 635 nm; higher = more signal.
A short description of experiment [12]: modulators of HCV replicon luciferase signal, primary screen, HCV replication inhibitor project, Huh7 cells, luciferase reporter (AID 1109).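 Note: huh7 hepatoma cells harbouring a luciferase neomycin HCV replicon reporter; luciferase luminescence as measure of HCV replicon replication; test concentration not given here.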 The settings on record: 48 h, higher = more signal.
In experiment [13] the target is Left-right determination factor 2 (Homo sapiens) (UniProt O00292). The experiment can be described thus: LEFTY2 binders on small-molecule microarrays, primary screen, biochemical, small-molecule microarray, 635 nm fluorescence scan (AID 1110). To be noted: LEFTY2 binding, higher = more signal.
Sequence of Left-right determination factor 2 (Homo sapiens) (O00292 whole entry, looked up): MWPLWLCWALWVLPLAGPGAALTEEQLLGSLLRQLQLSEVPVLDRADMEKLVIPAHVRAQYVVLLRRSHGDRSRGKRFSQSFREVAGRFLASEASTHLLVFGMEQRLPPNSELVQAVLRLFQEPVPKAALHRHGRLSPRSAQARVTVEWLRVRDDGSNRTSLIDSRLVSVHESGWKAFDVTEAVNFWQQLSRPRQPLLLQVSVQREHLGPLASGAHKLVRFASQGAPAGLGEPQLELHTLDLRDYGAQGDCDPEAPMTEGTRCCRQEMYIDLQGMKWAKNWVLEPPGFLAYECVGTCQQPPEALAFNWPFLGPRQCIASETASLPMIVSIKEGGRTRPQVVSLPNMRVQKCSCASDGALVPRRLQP
Experiment [14] addresses Calmodulin-1 (Homo sapiens) (UniProt P0DP23). The experiment in a line: CALM1 binders on microarrays, EGTA buffer, profiling panel, biochemical, small-molecule microarray, Cy5-labelled CALM1 (AID 1111).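 Note: labelled calmodulin applied in Tris saline Tween buffer holding calcium plus EGTA and DTT.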 To be noted: Cy5-CALM1 binding fluorescence, higher = more signal.
Experiment [15] has the same target. The experiment can be described thus: calcium-bound CALM1 binders on microarrays, profiling panel, artefact control for SMM control-protein annotation, biochemical, small-molecule microarray, Cy5-labelled CALM1, plus calcium (AID 1112).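 Note: score merges spot fluorescence with signal to noise from triplicate slides.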 To be noted: Cy5-CALM1 binding fluorescence, higher = more signal.
Experiment [16] is described as follows: small-molecule microarray binders of probe aWnt5a, primary screen, biochemical, biotinylated probe, 635/667 nm fluorescence (AID 1113).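 Note: score merges 667 nm fluorescence intensity with signal-to-noise per printed feature.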 The settings on record: higher = more signal.
Experiment [17] is described as follows: small-molecule microarray binders of probe aShh, primary screen, biochemical, biotinylated probe, 635/667 nm fluorescence (AID 1114).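 Note: probe is biotin-labelled aShh protein from a stem cell growth factor screen; measures binding of labelled protein to compounds printed on the slide; score merges feature fluorescence at 667 nm with signal-to-noise.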 To be noted: higher = more signal.
Experiment [18] can be described thus: small-molecule microarray binders of probe aNog, primary screen, biochemical, biotinylated probe, 635/667 nm fluorescence (AID 1115).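 Note: probe is biotinylated aNog protein used at 0.15 µg/mL for 1 h at 4 C; z-score combines 667 nm fluorescence of each spot with its signal to noise.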 To be noted: higher = more signal.
For experiment [19], the target named is Torsin-1A-interacting protein 1 (Homo sapiens) (UniProt Q5JTV8). The experiment in a line: LAP1 binders from COS7 cell lysate, primary screen, small-molecule microarray, 635/667 nm fluorescence (AID 1116). The settings on record: COS7-hLAP1 lysate binding, 635 nm fluorescence, higher = more signal.
Sequence of Torsin-1A-interacting protein 1 (Homo sapiens) (Q5JTV8 whole entry, looked up): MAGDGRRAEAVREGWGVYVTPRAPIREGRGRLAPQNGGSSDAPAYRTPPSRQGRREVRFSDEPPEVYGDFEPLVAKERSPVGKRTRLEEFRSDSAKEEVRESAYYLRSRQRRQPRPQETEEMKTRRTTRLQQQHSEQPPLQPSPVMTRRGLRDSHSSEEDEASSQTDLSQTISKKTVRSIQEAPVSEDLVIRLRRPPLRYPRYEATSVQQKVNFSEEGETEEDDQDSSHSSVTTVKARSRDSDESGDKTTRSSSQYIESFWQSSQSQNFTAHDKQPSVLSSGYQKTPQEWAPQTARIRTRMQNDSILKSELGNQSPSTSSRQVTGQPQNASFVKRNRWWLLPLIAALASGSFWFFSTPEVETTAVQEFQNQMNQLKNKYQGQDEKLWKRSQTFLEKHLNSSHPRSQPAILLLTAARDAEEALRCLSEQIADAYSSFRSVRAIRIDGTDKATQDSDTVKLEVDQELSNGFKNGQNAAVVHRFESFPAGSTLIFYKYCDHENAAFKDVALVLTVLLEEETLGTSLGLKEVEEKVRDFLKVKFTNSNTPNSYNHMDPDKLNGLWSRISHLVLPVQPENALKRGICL
The target of experiment [20] is Alpha-bungarotoxin (Bungarus multicinctus) (UniProt P60615). The experiment can be described thus: alpha-bungarotoxin binders on microarray, profiling panel, artefact control for SMM control protein annotation, biochemical, small-molecule microarray, Alexa647 label, 635/667 nm fluorescence (AID 1117). The settings on record: alpha-BTX-A647 binding fluorescence, higher = more signal.
Sequence of Alpha-bungarotoxin (Bungarus multicinctus) (P60615 whole entry, looked up): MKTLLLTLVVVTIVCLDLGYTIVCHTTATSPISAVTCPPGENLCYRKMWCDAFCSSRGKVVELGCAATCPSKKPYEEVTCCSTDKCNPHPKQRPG

Calls of active or inactive are those of the source.

Regarding `CN1C(=O)C2C(C1=O)C1C=C(c3ccc(CO)cc3)C2C(C2CC2)N1C` (stereo not given), the composite z-score in experiment [1] was 0.028; in experiment [2], -0.152; in experiment [3], 0.0977; in [5], 0.192; in [6], 0.249; in experiment [7], 0.35. The composite z-score in experiment [8] is -0.463; in experiment [9], -0.143; in [10] it was 0.304; in experiment [11], 0.208; in [13], 0.0075; in experiment [14], 0.0024. Also, the composite z-score is 0.103 in experiment [15]; -0.0664 in experiment [16]; -0.138 in [17]; -0.0606 in [18]; 0.149 in experiment [19]; 0.219 in experiment [20]. Further, the z-score in experiment [4] is -0.0431 (inactive); in experiment [12], 0.203.
On to `CCCCC(=C=CC[C@H](O)c1ccc(CO)o1)CCO`, for which the composite z-score in [1] was 1.17; in experiment [2] it was -0.0027; in experiment [3], -0.485; in experiment [5] it was 0.738; in experiment [6], 0.514; in experiment [7] it was -0.0244. Moreover, the composite z-score is 0.484 in experiment [8]; -0.0878 in [9]; 0.839 in experiment [10]; 0.906 in experiment [11]; 0.346 in experiment [13]; 0.155 in experiment [14]. Moreover, the composite z-score in [15] was -0.363; in experiment [16], -0.124; in experiment [17] it was 0.137; in experiment [18] it was 0.2; in [19], 0.906; in experiment [20], 0.221. For the same molecule, the z-score is 0.263 (inactive) in experiment [4] and -0.401 in [12].
Take `COc1ccc([Si](C)(C)[C@@H]2[C@@H](CC(=O)N3CCC[C@H]3CO)O[C@]3(C(=O)N(Cc4cccc(N5CCCCC5=O)c4)c4ccccc43)[C@H]2C)cc1`: the composite z-score is 1.29 in experiment [1]; -0.246 in [2]; -0.115 in experiment [3]; 0.32 in [5]; 0.523 in experiment [6]; 0.0941 in experiment [7]. The composite z-score was determined as 0.747 in experiment [8]; 0.414 in experiment [9]; 0.27 in experiment [10]; 0.845 in experiment [11]; 0.415 in experiment [13]; 0.336 in experiment [14]. Also, the composite z-score in [15] is 0.0654; in experiment [16], -0.148; in experiment [17], 0.0723; in experiment [18], 0.21; in experiment [19] it was 0.191; in experiment [20] it was 1.22. In addition, the z-score in experiment [4] is 0.238 (inactive); in [12], -2.57.
`C=CCOC(=O)[C@H]1[C@@H]2C(=O)O[C@@H](c3ccccc3)[C@@H](c3ccccc3)N2[C@@H](c2ccc(OCCOC(=O)[C@H]3C[C@H]4C(=O)N[C@@H](CC(C)C)C(=O)N4[C@H]3c3ccc(O)cc3)cc2)[C@]12C(=O)Nc1ccccc12`: the composite z-score was 1.58 in experiment [1]; 0.0955 in experiment [2]; 0.202 in experiment [3]; 1.47 in [5]; 1.34 in experiment [6]; 1.41 in experiment [7]. The composite z-score in [8] was 1.4; in experiment [9], 1.54; in experiment [10], 0.509; in experiment [11] it was 1.42; in [13], 1.44; in experiment [14], 0.538. Moreover, the composite z-score in experiment [15] was -0.273; in experiment [16], 0.0919; in experiment [17] it was -0.066; in [18] it was -0.582; in [19], 1.78; in experiment [20], 1.52. For the same molecule, the figures for the z-score in experiment [4] and in experiment [12] were 0.119 (inactive) and -1.75, respectively.
Regarding `O=C1NC(=O)C2C1C=CC(C(O)c1ccc([N+](=O)[O-])cc1)N2Nc1ccccn1` (stereo not given), the composite z-score was -0.0076 in [1]; 0.0152 in experiment [2]; 0.14 in experiment [3]; 0.32 in [5]; -0.34 in experiment [6]; 0.633 in experiment [7]. Moreover, the composite z-score in experiment [8] was -0.0907; in experiment [9], 0.328; in [10], 0.854; in experiment [11], -0.382; in experiment [13], 0.33; in [14], 0.259. The composite z-score is -0.746 in [15]; -0.102 in experiment [16]; -0.138 in experiment [17]; 0.0193 in experiment [18]; 0.45 in [19]; -0.011 in [20]. Besides, the z-score in [4] is 1.34 (inactive); in experiment [12] it was 0.403.
For the molecule `C=CC1c2cc(O)c(OC)cc2CCN1C` (stereo not given), the composite z-score in experiment [1] was 0.21; in [2] it was 0.416; in experiment [3], 0.759; in [5] it was -0.169; in [6] it was -1.24; in experiment [7] it was -0.534. The composite z-score in experiment [8] was -0.332; in experiment [9] it was -0.26; in experiment [10] it was 0.725; in experiment [11], -0.728; in [13] it was -0.94; in experiment [14], 0.504. Also, the composite z-score is 1.04 in experiment [15]; -0.112 in experiment [16]; -0.243 in [17]; -0.348 in experiment [18]; 0.381 in experiment [19]; -0.383 in experiment [20]. The z-score in [4] is 0.978 (inactive); in experiment [12], -1.02.
